# Screening results as filed in PubChem BioAssay.
# An excerpt weighted towards active compounds, which were near 3.4% of everything screened.
# TRPM1 prom inh: inhibitors of MITF-driven TRPM1 promoter in melanoma cells; inhibition, % at 12.5 µM; SK-MEL-5 TRPM1 promoter luciferase, 24 h; actives 0.83% (n = 330,000);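 active = mean inhibition across replicates of 60% or more, whatever share of single replicates reaches that level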
# EBV LMP1 NFkB: Epstein-Barr LMP1 NF-kappaB reporter inhibition. LMP1-induced NF-kappaB luciferase reporter cells, luminescence. inhibition, % at 12.5 µM. actives 0.69% (n = 350,000). AID 504558; in the data active = inhibition above about 41%;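 note: 0% = neutral control wells and 100% = reference inhibitor control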
# TWEAK-Fn14 inh: TWEAK-Fn14 signaling inhibition; TWEAK-stimulated Fn14 reporter cells, luciferase luminescence, 8 h; inhibition, % at 10 µM; actives 2% (n = 360,000); in the data active = inhibition above about 50%
# Shn3 inh set2: Schnurri-3 reporter inhibition in Clone20 osteoblasts | inhibition, % at 12.5 µM | Clone20 osteoblast Shn3 3'UTR firefly luciferase, 24 h | actives 0.52% (n = 360,000);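 active = mean inhibition of at least 75% with every replicate also reaching 75%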;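 note: 0% = median of neutral control wells and 100% = pilot-screen positive control compound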
# TROY NFkB inh: blocks TROY-dependent signaling in reporter cells; Q293 LMP1-TROYcd NF-kB luciferase reporter, 4 h; inhibition, % at 10 µM; actives 0.98% (n = 360,000); AID 1347056;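 active = compounds whose plate-normalised and pattern-corrected inhibition of the luciferase reporter signal at the single screening dose is 50% or more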
# HIF-2a block: blocks HIF-2a reporter activity; 786-0 RCC cells HIF-2a reporter, luciferase luminescence, overnight; inhibition, % at 18.8 µM; actives 0.72% (n = 360,000); AID 624352;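 active = inhibition of the luminescence signal of 40% or more relative to plate controls, in a single-dose primary screen at 18.75 µM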
# * = called active by the depositor; x = no result given.
SMILES,TRPM1 prom inh,EBV LMP1 NFkB,TWEAK-Fn14 inh,Shn3 inh set2,TROY NFkB inh,HIF-2a block
CCOC(=O)c1ccc(-n2c(CN3CCC(C(N)=O)CC3)nc3ccc([N+](=O)[O-])cc3c2=O)cc1,-3.2,-7.5,15.4,-15.0,54.7*,-41.7
C[C@]12c3[nH]c4ccc(Cl)cc4c3CCN1C(=O)[C@@H](CC(=O)NCC13CC4CC(CC(C4)C1)C3)C[C@@H]2C(=O)N1CCOCC1,16.7,-2.5,42.0,54.6,38.8,-47.2
CC(C)(C)c1ccc(C(=O)Nc2nnc(SCC(=O)NCC3CCCO3)s2)cc1 (centres undefined),25.6,49.1*,71.5*,-17.5,5.9,-1.0
COc1ccc2cc(-c3cc(C(=O)O)c4ccccc4n3)ccc2c1,28.3,66.0*,75.0*,65.8,25.4,35.0
O=C1C=C(N2CCN(c3ccccn3)CC2)C(=O)c2c(O)ccc(O)c21,91.9*,-1.8,0.8,-4.2,11.7,1.3
COc1ccc2cc3cc(C(=O)N4CCN(c5ccccc5)CC4)oc3nc2c1,2.7,7.5,-1.5,9.6,-40.2,-7.0
CC(O)(Cc1ccccn1)Cc1ccccn1,-10.5,-0.1,17.8,3.3,-14.4,1.8
CCOc1ccc(N2CC(C(=O)Nc3cc(S(=O)(=O)N4CCCCC4)ccc3C)CC2=O)cc1 (centres undefined),7.0,-0.9,10.2,14.1,2.3,6.5
O=C(NC1CCOc2ccccc21)C1CCCC1 (centres undefined),-7.3,0.3,7.5,-1.0,25.3,-6.8
O=C(c1noc2c1CCCC2)N1CCCC(N2CCN(c3ccccc3F)CC2)C1 (centres undefined),3.7,-2.1,4.1,7.6,-3.5,1.2
Cc1ccc2c(C)c(C(=O)Nc3ccc(S(=O)(=O)Nc4onc(C)c4C)cc3)oc2c1,13.7,0.5,-10.0,6.4,7.8,9.0
O=C(COC(=O)c1ccc(O)cc1O)Nc1cc(-c2ccccc2)nn1-c1ccccc1,-26.6,3.3,-0.9,15.2,39.3,-22.6
COc1ccc(C(=O)CN(CCC(=O)O)S(=O)(=O)c2ccc([N+](=O)[O-])cc2)cc1,5.5,60.8*,-12.9,4.2,-3.9,5.5
Cc1ccc2sc(N(CCCN(C)C)C(=O)c3ccc(S(=O)(=O)N(C)Cc4ccccc4)cc3)nc2c1C,77.9*,-9.8,-11.3,-66.0,18.2,1.0
COc1ccc(C2=Nn3c(nnc3-c3ccccc3OC)SC2)cc1OC1CCOC1 (centres undefined),63.2*,24.0,6.4,11.9,38.1,35.7
COc1cccc(/C=C2\CCC(C3CCCC3)C2=O)c1 (centres undefined),-60.3,-16.0,8.2,-7.5,5.4,-226.9
Cc1cccc(N=C2NN=C(c3c(C)[nH]c4ccccc34)CS2)c1,12.9,-51.7,15.3,44.4,17.0,-16.7
COc1ccc(NC(=O)N(C)C[C@@H]2OCc3cn(nn3)CCCC(=O)N([C@H](C)CO)C[C@H]2C)cc1,x,-3.0,-6.8,-16.7,1.2,4.6
O=S(=O)(c1cc(F)ccc1F)N1CCN(c2ncccn2)CC1,-1.0,0.5,9.7,4.0,6.9,9.4
N/C(=N\OC(=O)c1cccc(Cl)c1)c1ccccn1,-2.7,17.0,92.0*,20.1,67.8*,-3.7
Fc1cccc(Cl)c1/C=N/Nc1c(Cl)cncc1Cl,-20.4,5.3,53.5*,0.9,18.9,-94.6
CN(C)c1ccc(/C=N/NC(=O)c2ccc(-n3cnnn3)cc2)cc1,-0.7,2.4,20.2,-9.8,9.6,4.2
CCN(CC)S(=O)(=O)c1cccc(C(=O)NC2=NCCS2)c1,2.0,0.2,10.2,5.0,-0.3,10.4
Cc1ccc(-c2nc(N)sc2-c2ccccc2)cc1C,-15.7,-58.6,85.6*,-15.1,53.1*,28.4
CCSc1nnc(NC(=O)CCn2c(=O)oc3ccccc32)s1,0.8,79.2*,5.6,19.5,-4.5,7.1
Cn1c(SCC(=O)NCC2CCCO2)nnc1-c1c[nH]c2ccccc12 (centres undefined),10.8,1.7,12.1,2.5,12.9,14.8
COCCN1CSC(=S)N(Cc2ccco2)C1,25.3,44.8*,-7.4,-0.1,12.5,-0.5
COc1ccc(OC)c(-c2nnc3n2N=C(c2ccc(OC)c(OCC4CC4)c2)CS3)c1,65.1*,26.2,17.1,6.0,48.5,28.8
Nc1c(C(=O)Nc2ccc(Cl)c(C(=O)O)c2)sc2nc3c(cc12)CCCC3,14.3,8.7,13.0,-83.7,2.6,2.0
C=CCN1C(=O)N(/C=C/C)c2cccc3cccc1c23,5.6,5.6,13.0,-1.1,56.0*,25.0
